Screening results deposited in PubChem by National Center for Advancing Translational Sciences (NCATS).
Luciferase inh – inhibitors of firefly (Photinus pyralis) luciferase; P08659; purified P. pyralis luciferase, luminescence, biochemical; Potency, µM (highest dose often 115 µM), most hits filed as inhibitors; hit rate 2.5% among 76,000; further: nearly all actives have a fitted effect of over 65% in size
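Biochemical qHTS: compound (6-point titration) added to 10uM D-luciferin plus 10uM ATP in Tris acetate pH 7.5 buffer with Mg, Tween-20 and BSA, then purified enzyme at 10nM; light output imaged.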
GPT2 inhibitor – inhibitors of human GPT2 alanine aminotransferase | Q8TD30 | Recombinant GPT2, coupled pyruvate oxidase/HRP Amplex Red fluorescence | Potency, µM (series often up to 57.7 µM), hits mostly inhibitors | hit rate 0.25% among 100,000 | AID 1671188; further: nearly all actives have a fitted effect of over 60% in size
Target sequence (Q8TD30 whole entry, looked up): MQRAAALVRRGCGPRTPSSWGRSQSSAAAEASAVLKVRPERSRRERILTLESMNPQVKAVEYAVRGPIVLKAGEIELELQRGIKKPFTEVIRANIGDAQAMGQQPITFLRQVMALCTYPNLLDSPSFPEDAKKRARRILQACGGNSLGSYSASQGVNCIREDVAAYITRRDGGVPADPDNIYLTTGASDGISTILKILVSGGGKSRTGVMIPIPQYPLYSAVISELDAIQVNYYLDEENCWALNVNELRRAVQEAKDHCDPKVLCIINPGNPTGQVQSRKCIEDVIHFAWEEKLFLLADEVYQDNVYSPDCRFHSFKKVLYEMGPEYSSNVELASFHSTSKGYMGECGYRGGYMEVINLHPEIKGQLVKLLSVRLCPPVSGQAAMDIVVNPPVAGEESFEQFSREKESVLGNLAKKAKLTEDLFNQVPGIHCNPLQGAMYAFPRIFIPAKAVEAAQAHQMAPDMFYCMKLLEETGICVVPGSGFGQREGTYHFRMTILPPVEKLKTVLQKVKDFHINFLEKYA
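Fluorescence of coupled pyruvate oxidase/HRP/Amplex Red system (50uM Amplex, 30 min, dark) reports pyruvate formed by GPT2. Enzyme reaction: 10ng/uL GPT2, 2mM L-alanine, 250uM a-KG, 30 min room temperature, pH 7.5; 50uM AOA control.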
NIH3T3 tox – kills NIH 3T3 cells | NIH 3T3 viability, CellTiter-Glo ATP luminescence, 48-72 h | Potency, µM (highest dose often 96.7 µM), actives largely listed as inhibitors | hit rate 4.3% among 94,000 | AID 1345082; further: nearly all actives have a fitted effect of over 55% in size
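Mouse fibroblast NIH 3T3 cells, 400 per well, received compound via pintool and were incubated for 48 or 72 hr prior to CellTiter-Glo ATP luminescence measurement.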
hNpr1 antagonist – human Npr1 receptor antagonism. hit rate 1.6% among 76,000. P16066. HEK293 hNpr1 GloSensor cGMP, ANP-stimulated luminescence. AID 1347048. Potency, µM (highest dose often 46.3 µM), hits mostly inhibitors; calls by dose curve; further: nearly all actives have a fitted effect of over 60% in size
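HEK293 cells stably expressing human Npr1 and cGMP GloSensor pGS-40F, loaded 2 h with 2% GloSensor reagent, given compound 30 min at room temperature. Luminescence read before and 20 min after 0.1 nM hNppA.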
HEK cytotox – kills HEK 293 cells. Potency, µM (top dose mostly 115 µM), actives largely listed as inhibitors. hit rate 6.6% among 94,000. AID 1345083. HEK 293 viability, ATP luminescence (CellTiter-Glo), 48-72 h; further: nearly all actives have a fitted effect of over 60% in size
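HEK 293 cells seeded at 250 cells/well were exposed to compound for 48 or 72 hr at 37 degree Celsius. Viability taken as ATP content by CellTiter-Glo luminescence.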
Each line names hits and unclear results; the compound was inactive in the other large screens; ! = not confirmed by another sample. Most compounds without a hit are left out; they make up all but 10% or so of the library. Unless noted, the call rests on the fitted dose curve; in most records, active means well fitted curve in the direction sought with a large enough effect; inconclusive means small, poorly fitted or top-dose-only effect, or another doubt; inactive means no such curve, though single readings can be large; an effect the other way counts as inactive or inconclusive.

CN1c2cc(C(=O)NCc3cccs3)ccc2C(=O)N2CCCCC21 (stereo not given)	Luciferase inh 25µM, HEK cytotox inconclusive
Cc1ccc(-c2nc(C(=O)N3CCN(c4ccc(C)cc4C)CC3)no2)cc1	NIH3T3 tox inconclusive, HEK cytotox inconclusive
COc1ccc(-c2cnc3[nH]cc(CC(=O)N4CCNC(=O)C4)c3c2)cc1	NIH3T3 tox inconclusive
COc1ccc(-c2ccc3nc(-c4ccccc4)oc3c2)c(OC)c1OC	NIH3T3 tox inconclusive, HEK cytotox 45µM
O=C(c1nn(CC2CC2)c2c1CNCC2)N1CCC(Cc2ccccc2)CC1	NIH3T3 tox 40µM, HEK cytotox inconclusive (no result: Luciferase inh, hNpr1 antagonist)
COc1cccc(C(=O)Nc2ccc3c(c2)CN(Cc2cccc(OC)c2OC)C(=O)CO3)c1	Luciferase inh inconclusive, HEK cytotox 45µM
COc1cccc(Nc2ncc3c(n2)C(C)(C(=O)NC2CCN(C)CC2)CC3)c1 (stereo not given)	NIH3T3 tox inconclusive, HEK cytotox 89µM
O=C(C1CCN(c2nc(-c3ccccc3)nc3c2CCC3)CC1)N1CCNCC1	NIH3T3 tox inconclusive, HEK cytotox inconclusive
Cn1ncc2c(C(=O)NCC(F)F)cc(-c3cccc(F)c3)nc21	NIH3T3 tox inconclusive, HEK cytotox 56.2µM (no result: Luciferase inh, GPT2 inhibitor, hNpr1 antagonist)
COc1cccc(-c2cc(C3CCN(C(=O)c4cc(C)ccc4C)CC3)[nH]n2)c1	NIH3T3 tox inconclusive, hNpr1 antagonist inconclusive, HEK cytotox 40µM
COc1cccc(-c2cc(C(=O)NCC3CCCCC3)c3cnn(C)c3n2)c1	NIH3T3 tox inconclusive, HEK cytotox 39.8µM (no result: Luciferase inh, GPT2 inhibitor, hNpr1 antagonist)
CC(C)(C)NC(=O)N1CCCCCCNC(=O)[C@@H]2C[C@@H](C(=O)N3CCc4ccccc4C3)C[C@@H]21	none
O=C(O)CCn1ncc2cc(OCC3CCN(C(=O)OC4CCCC4)CC3)ccc21	Luciferase inh inconclusive, NIH3T3 tox 25µM, HEK cytotox inconclusive
O=C(C1CCCN1[S+](=O)([O-])c1cccc(C(F)(F)F)c1)N1CCC(N2CCOCC2=O)CC1 (stereo not given)	none (no result: Luciferase inh, hNpr1 antagonist)
Cn1ccnc1CN1C(=O)CO[C@H](c2ccc(NC(=O)c3ccc(C(F)(F)F)cc3)cc2)[C@H]1CO	Luciferase inh 35.5µM, GPT2 inhibitor inconclusive
CN1C[C@@H](NC(=O)c2ccccc2)C[C@H]1c1nc(-c2ccc3c(c2)OCO3)no1	NIH3T3 tox inconclusive, HEK cytotox 79µM
CC1=C[C@@H](CN(C)CCO)[C@H](C(C)C)C[C@H]1Cc1nnc(C)o1	none
Cc1cc(C)cc(NC(=O)Cn2c(-c3ccccc3)nc(C)c(CCO)c2=O)c1	NIH3T3 tox inconclusive, HEK cytotox 31.6µM
Cc1ccc(-c2cc3c(=O)n(CCNC(=O)c4ccoc4)ccn3n2)c(C)c1	Luciferase inh inconclusive, NIH3T3 tox inconclusive, HEK cytotox inconclusive
Cc1cc(C)n(CCC(=O)N2[C@@H]3CC[C@H]2CC(NC(=O)c2ccc(F)cc2)C3)n1 (stereo not given in full)	none
Cc1ccc(S(=O)(=O)N2CC[C@H](c3nc4ccccc4[nH]3)C2)cc1	NIH3T3 tox 89µM, HEK cytotox inconclusive
Cc1noc(C)c1-c1cnc(Nc2cccc(C(F)(F)F)c2)c2c1CCO2	Luciferase inh inconclusive, NIH3T3 tox inconclusive, HEK cytotox 63.1µM
O=[S+]([O-])(c1cccc(C(F)(F)F)c1)N1CCN(Cc2ccccc2-c2ccccc2F)CC1	NIH3T3 tox inconclusive, HEK cytotox inconclusive (no result: Luciferase inh, hNpr1 antagonist)
O=c1cc2c(nn1Cc1ccc(OC(F)(F)F)cc1)CCCCC2	NIH3T3 tox inconclusive, HEK cytotox 44.7µM
Cc1cnc(C2CN(C(=O)C(C)c3ccccc3)C2)n1Cc1ccccc1 (stereo not given)	none (no result: Luciferase inh, hNpr1 antagonist)
COc1ccc(C(=O)N2CCC(C(=O)N3CCCC(c4nc5ncccc5[nH]4)C3)CC2)cc1 (stereo not given)	none (no result: Luciferase inh, hNpr1 antagonist)
Cc1ccccc1C(=O)N1CCC(N2C(=O)c3c(c(C)nn3-c3ccccc3)C2C)CC1 (stereo not given)	NIH3T3 tox inconclusive, HEK cytotox 45µM (no result: Luciferase inh, GPT2 inhibitor, hNpr1 antagonist)
O=C(NCCc1ccc(Cl)cc1)c1nc(-c2cccnc2)c2ccccn12	NIH3T3 tox 40µM, HEK cytotox 32µM
O=C(Cc1ccc(F)cc1)N1CCC2(CC1)CN(Cc1ccccc1)CC2CO (stereo not given)	GPT2 inhibitor inconclusive, NIH3T3 tox inconclusive, HEK cytotox 45µM
CN(Cc1ccccc1)C(=O)C[C@@H]1CCNC[C@@H]1Cc1cc(CC2CCCCC2)on1	NIH3T3 tox 44.7µM, hNpr1 antagonist inconclusive, HEK cytotox 28.2µM
C[S+](=O)([O-])N1CCC(c2nnc3n2C(C(=O)NCCc2ccccc2F)CC3)CC1 (stereo not given)	none (no result: Luciferase inh, hNpr1 antagonist)
O=C(C1CCCN(Cc2cccc(-c3ccc(F)cc3F)c2)C1)N1CCC(c2ccccc2)CC1 (stereo not given)	NIH3T3 tox inconclusive, HEK cytotox inconclusive (no result: Luciferase inh, hNpr1 antagonist)
COc1ccccc1-n1c(=O)c(C(=O)NCCSC)nc2cccnc21	none (no result: Luciferase inh, hNpr1 antagonist)
COc1cccc(NC(=O)[C@@H]2C[C@H](c3ccc(F)cc3)N([S+](C)(=O)[O-])C2)c1	HEK cytotox inconclusive
O=C(NC1CCCC1)C1CCN(c2nccc(Nc3ccccc3F)n2)CC1	NIH3T3 tox inconclusive, HEK cytotox inconclusive (no result: Luciferase inh, hNpr1 antagonist)
Cc1noc([C@@H](C)NC(=O)c2nc3ccccc3[nH]2)c1C(=O)O	none
CCCCCC(=O)Nc1nc2c(s1)C[C@@H]1[C@](C)(CO)[C@H](O)CC[C@@]1(C)[C@@H]2CC(=O)N(C)Cc1ccccc1	NIH3T3 tox 50.1µM, HEK cytotox 28.2µM
COc1ccccc1-c1ccc(C(=O)N2CCC(N[S+](=O)([O-])c3cccs3)CC2)cc1	NIH3T3 tox inconclusive, HEK cytotox 89µM! (no result: Luciferase inh, hNpr1 antagonist)
COc1cccc2c1C(=O)c1c(O)c3c(c(O)c1C2=O)C[C@@](O)(C(=O)CO)C[C@@H]3O[C@H]1C[C@H](N)[C@H](OC2CCCCO2)[C@H](C)O1 (stereo not given in full)	GPT2 inhibitor 3.1µM (no result: Luciferase inh, NIH3T3 tox, hNpr1 antagonist, HEK cytotox)
Cn1ncc2c(C(=O)NCc3cccc(Cl)c3)cc(-c3cccnc3)nc21	NIH3T3 tox inconclusive, HEK cytotox inconclusive (no result: Luciferase inh, hNpr1 antagonist)
